Screens deposited in PubChem by National Center for Advancing Translational Sciences (NCATS).
KAT2A inh: GCN5L2 (KAT2A) acetyltransferase inhibition; 390,000 compounds, 0.21% hits; Potency, µM (titrated, usually from 58.9 µM), without a hit: top-dose activity change, negative = inhibition, usual class: inhibitors; AID 504327; Q92830; GCN5L2 HAT assay, ThioGlo1 CoA-SH fluorescence
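qHTS, 1536-well. 20nM enzyme, pH 7.5 HEPES/EDTA/Tween-20 buffer; 15 min compound preinc., RT. Start: 75uM H3(1-25), 70uM AcCoA, 50uM ThioGlo1. Read Ex340/Em540 at t=0 (autofluorescence flag) and t=20 min.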
TDP1 block: blocks human tyrosyl-DNA phosphodiesterase 1; Potency, µM (titrated, usually from 130 µM), for the others: top-dose activity change, negative = inhibition, most hits filed as inhibitors; 350,000 compounds, 0.28% hits; AID 485290; recombinant TDP1, AlphaScreen DNA substrate cleavage; Q9NUW8; also: nearly all actives have a fitted effect of over 40% in size
Target sequence (Q9NUW8 whole entry, looked up): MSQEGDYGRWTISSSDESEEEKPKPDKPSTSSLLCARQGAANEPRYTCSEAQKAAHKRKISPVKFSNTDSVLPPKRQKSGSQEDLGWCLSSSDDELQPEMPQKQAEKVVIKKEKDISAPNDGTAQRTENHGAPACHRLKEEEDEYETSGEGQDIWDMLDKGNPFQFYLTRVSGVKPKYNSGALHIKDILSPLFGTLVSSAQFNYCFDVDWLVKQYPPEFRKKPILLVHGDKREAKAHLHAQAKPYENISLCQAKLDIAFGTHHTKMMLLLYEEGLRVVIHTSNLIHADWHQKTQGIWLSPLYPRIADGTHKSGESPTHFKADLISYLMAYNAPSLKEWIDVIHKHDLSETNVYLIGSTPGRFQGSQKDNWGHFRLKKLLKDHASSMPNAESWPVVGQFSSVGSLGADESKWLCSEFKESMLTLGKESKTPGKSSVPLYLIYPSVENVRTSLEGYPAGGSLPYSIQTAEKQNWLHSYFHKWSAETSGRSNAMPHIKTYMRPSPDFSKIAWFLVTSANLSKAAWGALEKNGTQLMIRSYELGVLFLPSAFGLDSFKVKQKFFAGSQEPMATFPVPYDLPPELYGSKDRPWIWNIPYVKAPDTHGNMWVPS
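AlphaScreen read-out: signal falls as enzyme removes the 3' tyrosine-FITC from a 5'-biotinylated DNA oligo (15 nM, 5 min, RT). Enzyme was E. coli-made recombinant Tdp1 at 1 nM, exposed to compound for 15 min beforehand; beads 10 ug/ml, 10 min.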
TDP1 cell noCPT: qHTS for Inhibitors of human tyrosyl-DNA phosphodiesterase 1 (TDP1): qHTS in cells in absence of CPT | Potency, µM (series often up to 46.2 µM), for inactives: at the top dose activity change, negative = growth inhibition, most hits filed as inhibitors | AID 686978, 2013 | 420,000 compounds, 15% hits | DT40 Tdp1-/- hTDP1 cells, no CPT, ATP luminescence, 48 h; also: nearly all actives have a fitted effect of over 55% in size
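Seeded 400 DT40-hTDP1 cells/well (vehicle DMSO, no 20 nM CPT); pinned compounds; ≥48 hr at 37 °C; CellTiter-Glo luminescence as viability measure.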
DT40 TDP1 CPT: DT40-hTDP1 cell growth loss with CPT; AID 686979; Potency, µM (top dose mostly 46.2 µM), without a hit: top-dose activity change, negative = growth inhibition, usual class: inhibitors; 420,000 compounds, 12% hits; chicken DT40 Tdp1-/-;hTDP1 cells + 20 nM CPT, ATP luminescence, 48 h; also: nearly all actives have a fitted effect of over 55% in size
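Chicken DT40 Tdp1-/- cells complemented with human TDP1, 400 cells/well, exposed to compounds plus 20 nM camptothecin for at least 48 h at 37 C; viability read as ATP content by CellTiter-Glo luminescence.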
VDR inhibitor: inhibitors of human vitamin D receptor | VDR-SRC2-3 peptide fluorescence polarization, 2 h | Potency, µM, inactives show max response, negative = inhibition, usual class: inhibitors | 400,000 compounds, 0.93% hits | AID 504847
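Fluorescence polarization assay measuring small-molecule disruption of VDR binding to the coregulator peptide SRC2-3. Compounds were pin-transferred (23 nl) into the reagent mix and incubated 2 h at room temperature before reading.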
PLK1 PBD inh: blocks phosphopeptide binding to human PLK1 polo-box domain. Plk1 PBD binding of FITC phosphopeptide, fluorescence polarization. 360,000 compounds, 2.8% hits. P53350. Potency, µM, inactives show max response, negative = inhibition, hits mostly inhibitors; also: series mostly up to about 57 µM; nearly all actives have a fitted effect of over 65% in size
An asterisk follows results filed as active; ? = inconclusive; . = no result given; [ ] = remark or other dose. A selection: hits, their analogues and other compounds. The true share with any hit is near 18%. Calls follow the shape of the dose curve; as a rule, active = well fitted curve in the direction sought with a large enough effect; inconclusive = small, poorly fitted or top-dose-only effect, or another doubt; inactive = no such curve, though single readings can be large; an effect the other way counts as inactive or inconclusive. % is scaled to controls: 0 for no effect and ±100 for the full control effect; potency is read from the fitted curve at half-maximal effect.

SMILES	KAT2A inh	TDP1 block	TDP1 cell noCPT	DT40 TDP1 CPT	VDR inhibitor	PLK1 PBD inh
Cc1cccc[n+]1CC(=O)c1ccc(NC(=O)c2ccccc2)cc1	3%	.	?	?	-19%	-24%
CCc1ccccc1NC(=O)CSc1ncc2c(n1)-c1ccccc1N(Cc1ccc(C)cc1)S2(=O)=O	-10%	5%	-22%	-11%	1%	.
CCOc1ccc(NC(=O)Nc2cc(C(=O)O)ccc2N2CC3CC(C2)c2cccc(=O)n2C3)cc1 (stereo unspecified)	1%	-3%	32%	-17%	-3%	?
O=C(c1[nH]c(C(F)(F)F)nc1-c1ccccc1)N1CCN(c2cccc(C(F)(F)F)n2)CC1	.	.	4.6µM*	4.6µM*	.	0%
COc1cc(NC(=O)Cn2c(=O)n(Cc3ccccc3Cl)c(=O)c3cc(OC)c(OC)cc32)cc(OC)c1	-12%	5%	-29%	-25%	-5%	.
COc1ccc2c(c1)c1c(c(=O)n(CCc3ccccc3)c(=O)n1Cc1cccc(F)c1)n2C	1%	3%	-3%	-3%	11%	.
Nc1ccn(C2OC(COC(=O)C34CC5CC(CC(C5)C3)C4)C(O)C2O)c(=O)n1 (stereo unspecified)	.	.	0.37µM*	0.052µM*	-12%	-7%
Cc1nnc(-c2cccc(Br)c2)c2cn(-c3ccc(Br)cc3)nc12	26%	4%	15µM*	?	-5%	26%
O=C(Nc1ccccn1)c1ccc(Cl)c(S(=O)(=O)N2CCc3ccccc32)c1	-8%	1%	?	16µM*	8%	6%
CC(C)CC(O)(c1ccccc1)C(CN1CCOCC1)c1ccccc1 (stereo unspecified)	-25%	.	21µM*	?	11%	-4%
COc1ccccc1N(Cc1cc(=O)[nH]c2ccccc12)C(=O)c1ccc([N+](=O)[O-])cc1	-7%	10%	12µM*	21µM*	-27%	-2%
COc1ccccc1CNC(=O)C1CCN(C2=NS(=O)(=O)C(c3ccc(C)c(C)c3)=C2C)CC1	-4%	1%	18µM*	16µM*	16%	.
CCOC(=O)C1=CC[C@@H](c2ccccc2)N(S(=O)(=O)c2ccc(C)cc2)[C@H]1C#N	.	.	?	?	.	6.7µM*
CCCCCCN1C[C@H](O)[C@@H](n2cc(C3CC3)nn2)C[C@@H]1c1ccc(C)cc1	.	.	26µM*	?	.	-3%
COc1ccccc1CNC(=O)c1ccc2nc(-c3ccccc3)c(-c3ccccc3)nc2c1	-24%	3%	18µM*	?	11%	.
CCOC(=O)C1(CC2CC2)CCN(C(=O)c2ocnc2C)CC1	-13%	0%	-23%	-17%	-9%	-9%
CCOC(=O)C1=C(C)NC(=O)NC1c1ccccc1OCc1c(F)cccc1Cl (stereo unspecified)	3%	2%	16µM*	23µM*	-17%	-4%
O=C(c1ccc(S(=O)(=O)Cc2cc(F)ccc2F)c([N+](=O)[O-])c1)N1CCCCC1	2%	0%	23µM*	?	?	?
Cc1nc2c(C(=O)NCc3ccccc3)cnn2c(C)c1Cc1ccc(F)cc1	-1%	5%	8.2µM*	7.3µM*	3%	.
Cc1nc(CN(C)C(=O)c2cc(COc3c(F)cccc3F)on2)cs1	4%	0%	?	-20%	13%	-6%
COc1cc2nc(NC(=O)c3ccc(S(=O)(=O)N4CCOCC4)cc3)sc2cc1OC	0%	5%	-16%	?	6%	.
Cc1ccc(C)c(Nc2ncnc3c2cnn3-c2ccc(F)cc2)c1	-5%	3%	?	?	8%	.
Cc1ccc(S(=O)(=O)c2c(O)cc(C)c(NS(=O)(=O)c3ccc(Cl)cc3)c2C)cc1	-15%	-5%	?	?	1%	.
C[C@H]1CN([C@@H](C)CO)S(=O)(=O)c2ccc(Br)cc2O[C@H]1CN(C)C(=O)Nc1ccccc1F	.	.	-6%	-7%	.	-8%
COc1ccc(N(CC(=O)Nc2ccc(C)c(C)c2)S(=O)(=O)c2ccc(C)cc2)cc1OC	-2%	2%[12.3 µM]	-17%	-6%	-9%	.
SMILES	KAT2A inh	TDP1 block	TDP1 cell noCPT	DT40 TDP1 CPT	VDR inhibitor	PLK1 PBD inh
Cc1cc(OCCCC(=O)Nc2cccc(-n3cnnn3)c2)ccc1Cl	-15%	5%	12µM*	?	-6%	-8%
CN(C)c1ccc(-c2cncnc2N(C)Cc2ccco2)cc1	-11%	.	-16%	?	?	.
CN(C)c1nc(=NCc2ccco2)ss1	-4%	9%	0.037µM*	0.15µM*	28µM*	2.7µM*
COc1ccc(C(=O)OCc2cc(=O)n3nc(C4CC4)sc3n2)cc1OC	22%	7%	-15%	-18%	7%	.
Cc1ccc(S(=O)(=O)NCCC(=O)NCC(c2ccco2)N2CCCCC2)cc1C (stereo unspecified)	-5%	.	-27%	-6%	0%	1%
CCCCCn1c(=O)[nH]c2cc(C(=O)N3CCN(Cc4ccc5c(c4)OCO5)CC3)ccc2c1=O	-2%	4%	10µM*	4.6µM*	22%	-11%
Cn1c(SCC(=O)N2CCc3ccccc32)nc2cccnc21	-1%	4%	21µM*	16µM*	-25%	24µM*
C=CCNC(=O)c1ccc(-c2nc3ccccc3nc2-c2ccccc2)cc1	.	.	?	?	-8%	-11%
Cn1c(C23CC4CC(CC(C4)C2)C3)n[nH]c1=S	-1%	4%	?	?	-21%	-6%
Cc1nn(C)c(C(=O)Nc2ccc(S(=O)(=O)NC34CC5CC(CC(C5)C3)C4)cc2)c1Br	-15%	7%	23µM*	21µM*	-8%	-2%
Cc1cccc(C)c1OCC(=O)NCC1(N2CCOCC2)CCCCC1	-6%	-4%	?	16µM*	0%	.
CC1CC(N(C(=O)c2ccccc2Cl)c2ccccc2)c2ccccc2N1 (stereo unspecified)	-9%	9%	5.8µM*	7.3µM*	-20%	-7%
COc1ccc(-n2c(=O)c(C)nc3cncnc32)cc1	-1%	.	-8%	11%	0%	.
CC(OC(=O)c1cccc(S(=O)(=O)Nc2cccc(C(F)(F)F)c2)c1)C(=O)Nc1ccc2c(c1)OCCO2 (stereo unspecified)	2%	2%	16µM*	-22%	0%	-9%
